The source made the active and inactive calls. Unless noted, how the calls were made is not given here.

The subject of experiment [1] is XIP peptide (Xip251-270) binding. The experiment in a line: XIP fragment 251-270 binding compounds – biochemical, small-molecule microarray, fluorescence 635/667 nm, 0.1 µg/mL protein, primary screen (AID 1182). Particulars: fluorescent protein binding, 635 nm, higher = more signal, called active from +8 up or from −8 down.
Another experiment concerns XIP peptide (Xip251-270). The experiment in a line: compounds binding XIP fragment 251-270 – biochemical, small-molecule microarray, fluorescence 635/667 nm, 0.5 µg/mL protein, primary screen (AID 1183). The following applies: fluorescence 635 nm, higher = more signal.
Experiment [2] can be described thus: blood-stage malaria parasite viability loss – strain 3D7, DAPI fluorescence, 100 nL, primary screen (AID 1184).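 Further: parasites grown inside human red blood cells in medium with human serum.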 The following applies: P. falciparum 3D7 growth, 3 d, higher = more signal.
Experiment [3] concerns the target Homeobox protein Hox-A13 (Mus musculus) (UniProt Q62424). Nature of the experiment: disruptors of Hoxa13 oligonucleotide interaction – biochemical, fluorescence polarization, labeled oligonucleotide, primary screen (AID 1185). The following applies: Hoxa13:DNA binding, 15 min, higher = more signal, called active from +8 up or from −8 down.
The nature of experiment [4]: blockers of DNA damage checkpoint Chk1 activation – imaging, HeLa, hydroxyurea, phospho-Chk1 antibody, percent positive cells, primary screen (AID 1186). The following applies: hydroxyurea-induced phospho-Chk1 immunofluorescence imaging, higher = more signal.
Experiment [5] in a line: blockers of DNA damage checkpoint Chk1 activation – imaging, HeLa, hydroxyurea, phospho-Chk1 nuclear intensity, primary screen (AID 1187). Particulars: hydroxyurea-induced phospho-Chk1 immunofluorescence imaging, higher = more signal.

Homeobox protein Hox-A13 (Mus musculus), sequence (Q62424 whole entry, looked up): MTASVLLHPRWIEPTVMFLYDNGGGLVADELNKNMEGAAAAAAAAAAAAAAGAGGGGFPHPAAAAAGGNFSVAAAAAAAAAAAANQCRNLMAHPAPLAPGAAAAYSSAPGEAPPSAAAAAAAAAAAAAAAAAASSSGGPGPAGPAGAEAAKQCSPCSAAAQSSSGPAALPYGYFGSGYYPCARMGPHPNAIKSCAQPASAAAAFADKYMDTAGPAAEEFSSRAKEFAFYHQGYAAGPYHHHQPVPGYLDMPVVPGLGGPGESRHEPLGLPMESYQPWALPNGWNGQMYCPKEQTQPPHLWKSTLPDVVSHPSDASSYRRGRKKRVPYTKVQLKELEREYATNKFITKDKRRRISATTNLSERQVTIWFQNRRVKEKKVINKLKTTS

Turning to `COCC1=C([C@H](O)CCc2ccccc2)[C@H](CO)n2c(=O)n(-c3ccccc3)c(=O)n2C1`, the composite z-score in experiment [1] is 0.625 (inactive); in the experiment on XIP peptide (Xip251-270) it was -0.0859. For the same compound, the z-score was 0.0736 in experiment [2], -3.09 (inactive) in experiment [3], -0.48 (inactive) in experiment [4] and 1.51 (inactive) in experiment [5].
Consider `CCCCCCCCCCC(O)C1C=CC2C(=O)N(C)C(=O)C2N1N1CCCCC1` (configuration not stated), for which the composite z-score in experiment [1] is 0.0477 (inactive); in the experiment on XIP peptide (Xip251-270), 0.0634. Also, the z-score in experiment [2] was -0.152; in experiment [3], -4.08 (inactive); in experiment [4] it was 0.552 (inactive); in experiment [5] it was 0.303 (inactive).
Regarding `CC(C)C[C@@H]1NC(=O)[C@H]2C[C@@H](C(=O)NCCCCCCNC(=O)CS)[C@@H](c3ccc(O)cc3)N2C1=O`, the composite z-score in experiment [1] was 3.87 (inactive); in the experiment with XIP peptide (Xip251-270), 0.409. For the same compound, the z-score in experiment [2] is 0.214; in experiment [3] it was -3.29 (inactive); in experiment [4] it was 1.15 (inactive); in experiment [5] it was 0.716 (inactive).
Regarding `[N-]=[N+]=NCc1ccccc1C[C@@]1(C(=O)O)N=C(c2ccc(OCCCO)cc2)O[C@@H]1c1ccccc1CN=[N+]=[N-]`, the composite z-score in experiment [1] is 0.673 (inactive); in the experiment with XIP peptide (Xip251-270) it was 0.512. For the same compound, the z-score in experiment [2] is 0.107; in experiment [3], -5.11 (inactive); in experiment [4], -0.199 (inactive); in experiment [5] it was -0.026 (inactive).
Turning to `Cc1ccc(S[C@]2(C(=O)NC3CC3)CC(=O)N(Cc3cc(C(F)(F)F)cc(C(F)(F)F)c3)[C@@H]2c2ccc(CO)cc2I)cc1`, the composite z-score is 0.102 (inactive) in experiment [1] and 0.679 with XIP peptide (Xip251-270). In addition, the z-score was 0.496 in experiment [2], -2.13 (inactive) in experiment [3], 0.505 (inactive) in experiment [4] and 0.924 (inactive) in experiment [5].
Regarding `COCCOC(=O)N1C(=O)[C@@]2(c3cc(C#CC4(O)CCCCCC4)ccc31)[C@H](C(=O)NC[C@H](O)c1ccccc1)[C@H]1C(=O)O[C@H](c3ccccc3)[C@H](c3ccccc3)N1[C@@H]2c1ccc(O)cc1`, the composite z-score is 0.273 (inactive) in experiment [1] and 0.78 in the experiment with XIP peptide (Xip251-270). In addition, the z-score was -0.44 in experiment [2], -1.8 (inactive) in experiment [3], 0.302 (inactive) in experiment [4] and 0.487 (inactive) in experiment [5].
Regarding `O=C1NC(=O)C2C1C=CC(C(O)c1ccc(F)cc1)N2Nc1ccccn1` (configuration not stated), the composite z-score in experiment [1] was -0.184 (inactive); in the experiment on XIP peptide (Xip251-270) it was 0.13. The z-score in experiment [2] was 1.25; in experiment [3] it was -1.55 (inactive); in experiment [4], 0.255 (inactive); in experiment [5] it was 0.0273 (inactive).
`COc1ccc(CCNC(=O)[C@@H]2c3ccccc3C(=O)N(CC34CC5CC(CC(C5)C3)C4)[C@H]2c2ccc(CO)cc2)cc1`: the composite z-score is 1.92 (inactive) in experiment [1] and 0.55 in the experiment with XIP peptide (Xip251-270). The z-score is -2.14 in experiment [2], -4.4 (inactive) in experiment [3], -0.0198 (inactive) in experiment [4] and 0.432 (inactive) in experiment [5].
Turning to `COc1cc2c(cc1O)C(C1CC1)N(Cc1ccc([N+](=O)[O-])o1)CC2` (configuration not stated), the composite z-score in experiment [1] was 0.402 (inactive); in the experiment with XIP peptide (Xip251-270), 0.315. Further, the z-score in experiment [2] was -0.993; in experiment [3] it was -6.04 (inactive); in experiment [4], -0.0479 (inactive); in experiment [5], 0.125 (inactive).
Regarding `C[C@@H](OCc1ccccc1)C1NC(=O)[C@@]23C(=O)N[C@@H](Cc4ccccc4)C2[C@H](C)[C@@]2(C)O[C@H]2C3/C=C/C/C=C\CNC(=O)[C@H](Cc2ccccc2)NC1=O` (some centres not stated), the figures for the composite z-score (in experiment [1]; in the experiment on XIP peptide (Xip251-270)) were -0.0678 (inactive) and -0.0412, respectively. Besides, the z-score in experiment [2] is -2.45; in experiment [3], -5.7 (inactive); in experiment [4] it was 0.0781 (inactive); in experiment [5], 0.544 (inactive).
Consider `C=CCC(OC(C)=O)[C@@H]1[C@@H](N(Cc2ccc(-c3ccccc3)cc2)C(=O)c2cccc3ccccc23)c2cc(OCCCO)ccc2N1C(=O)c1ccc2ccccc2c1` (some centres not stated), for which the composite z-score is 0.15 (inactive) in experiment [1] and -0.0461 with XIP peptide (Xip251-270). The z-score is -1.76 in experiment [2], -1.33 (inactive) in experiment [3], -0.293 (inactive) in experiment [4] and -0.006 (inactive) in experiment [5].
In the case of `N#Cc1ccc(C(O)C2C=CC3C(=O)N(c4ccccc4)C(=O)C3N2Nc2ccc([N+](=O)[O-])cc2)cc1` (configuration not stated), the composite z-score in experiment [1] is 1.04 (inactive); in the experiment on XIP peptide (Xip251-270), 0.807. Besides, the z-score in experiment [2] is -1.84; in experiment [3], -4.34 (inactive); in experiment [4] it was -0.138 (inactive); in experiment [5], -1.24 (inactive).
In the case of `COCC(=C=CC[C@@H](O)c1ccc(OCCO)cc1)C[C@@H](O)COCc1ccccc1`, the composite z-score in experiment [1] is 0.705 (inactive); in the experiment on XIP peptide (Xip251-270), 0.181. In addition, the z-score was -2.96 in experiment [2], -4.15 (inactive) in experiment [3], -0.252 (inactive) in experiment [4] and 0.483 (inactive) in experiment [5].
Take `CCCC[C@@H](O)C1=C(COC)Cn2c(=O)n(-c3ccccc3)c(=O)n2[C@H]1CO`: the composite z-score was -0.698 (inactive) in experiment [1] and -0.0217 with XIP peptide (Xip251-270). The z-score in experiment [2] was 0.519; in experiment [3] it was -0.879 (inactive); in experiment [4], -0.464 (inactive); in experiment [5], 0.126 (inactive).
Consider `CCOC(=O)C1=C[C@@H](C(C)(C)C)N(S(=O)(=O)c2ccc(C)cc2)[C@H]1c1ccccc1Cl`, for which the composite z-score is 0.646 (inactive) in experiment [1] and 0.705 in the experiment with XIP peptide (Xip251-270). For the same compound, the z-score was -1.65 in experiment [2], 0.649 (inactive) in experiment [3], 0.271 (inactive) in experiment [4] and -0.0709 (inactive) in experiment [5].
With `Cc1c(-c2ccc(-c3ccc(Cl)c(Cl)c3)o2)nc(-c2ccccc2)c2c1CO[Si]2(C(C)C)C(C)C`, the composite z-score in experiment [1] was 0.401 (inactive); in the experiment on XIP peptide (Xip251-270), 0.761. In addition, the z-score was 0.962 in experiment [2], -1.48 (inactive) in experiment [3], 0.0151 (inactive) in experiment [4] and -0.0709 (inactive) in experiment [5].
With `CC(C)C[C@@H]1NC(=O)[C@H]2C[C@@H](C(=O)NCCCCCNC(=O)CS)[C@@H](c3ccc(O)cc3)N2C1=O`, the composite z-score in experiment [1] was 0.563 (inactive); with XIP peptide (Xip251-270) it was 0.692. The z-score is -0.92 in experiment [2], -3.85 (inactive) in experiment [3], -0.37 (inactive) in experiment [4] and -0.291 (inactive) in experiment [5].

Source of the values: PubChem BioAssay.
